Measured values published in the OligoGym collection.

target: VN1R2; assay: pooled miR-30 sensor sort-seq; sequence = guide strand; conditions: shRNA
Also: reference of the scale not given here.

| Sequence | sensor-assay potency score (higher = more potent) |
| --- | --- |
| TTCTTTGTGATGTTGTTGTTGC | -0.241 |
| TACAAGACCAAAACGATGGAGC | -0.2 |
| TTTACTTTCATCTCTGCCCACC | -1.01 |
| TAGTGCAGCAGTGTTCACTAGC | -0.0087 |

target: VNN1; assay: as above; conditions: shRNA

| Sequence | sensor-assay potency score (higher = more potent) |
| --- | --- |
| TTATTATTCTTGCTTGTGCTGT | -0.405 |
| TTAGCATTATTATTCTTGCTTG | -0.677 |
| TTACTGTTAAGACAGGTCCGGA | -1.14 |
| TTGACACCTGAAATTCTCCAGG | -0.925 |
| TATCATAATGAAATGCTCTTGA | 0.667 |
| TAGAGGATAATATTAACCCGGA | -0.217 |
| TTTCAAACCTGGTAGAAGCTGT | 0.475 |
| TTTCACTCAGCAACACCTCAGG | -0.729 |
| TTCTCAGACATTTTGTAGCTTA | 0.132 |
| TTAAATGACAGCAGAGATCTTT | 0.464 |
| TTTGCCACAACATAGATAGAGT | -0.809 |
| TATGGGTAGAGAGAGTCCCTGT | -0.516 |

target: VNN2; assay: as above; conditions: shRNA

| Sequence | sensor-assay potency score (higher = more potent) |
| --- | --- |
| TAATAATATGAATATTAGCAGG | -1.34 |
| TAAGTTATTGCTGAATTGCTGG | 0.0796 |
| TTAGCAGGTAAGTTATTGCTGA | -0.154 |
| TTTCAAATCTTGTAGAAGCAGT | -0.249 |
| TTAAATGACAGCAAAGCTCCTT | 0.199 |
| TTCTTTTTGTAACATTCTGTAG | -1.08 |
| TATACTACTGAAATAGCCCTTC | 0.854 |
| TTTCGGTAAGTAGCACTTCAGG | -1.26 |
| TATTGTATTGAAAGTAGCCATT | -1.45 |
| TAAATGACAGCAAAGCTCCTTT | 0.246 |
| TTGCACTTCAGCATTGTGCAGA | -0.233 |
| TCTTCTTTTTGTAACATTCTGT | -0.103 |

target: VWA2; assay: as above; conditions: shRNA

| Sequence | sensor-assay potency score (higher = more potent) |
| --- | --- |
| TAACAGAAACATGATGTCCACT | -1.06 |
| TTTGCTTACATGGACTTCCTGG | 0.502 |
| TAGCCGTCCAGTCCTTCTGGAA | -1.51 |
| AAAACCATCCTCTTGATTCTTG | -0.0709 |
| TCTCACAAAGCTCTGCATCTGA | 0.327 |
| TTTGAAAACCATCCTCTTGATT | -0.884 |
| TAGACCATCACATGCTTTGGGC | -0.664 |
| TTGCTTACATGGACTTCCTGGA | -0.0634 |
| TTTCTTTGCTTACATGGACTTC | -1.06 |
| TTTGTCATAGATGTGCAGCAGG | -0.376 |
| TTTGGTTGAACAGATCCTGAGG | -0.36 |
| TTGAAAATGAATCCAAGGGGAA | -0.607 |
